In PubChem BioAssay AID1662 (Broad Institute, 2009):
In all, about 300,000 compounds went through this assay and about 4,000 (1.3%) were called active.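 The calls were made as follows: active = mean replicate score, as percent of positive control median, at least 50; inconclusive = mean below 50 but one replicate at or above 50; inactive = mean and every replicate below 50.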 For the sample, actives were picked, then their nearest neighbours and some compounds at random.

Experiment: S. pyogenes SKKanGAS growth inhibitors in kanamycin, primary screen, streptokinase expression inhibitor project, SKKanGAS strain, BacTiter-Glo luminescence (AID 1662);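 also: strain carries kanamycin resistance gene driven by streptokinase promoter and grows in 40 µg/ml kanamycin; loss of luminescence reflects streptokinase promoter inhibition or plain growth inhibition; 0% = median of DMSO wells and 100% = positive control at its reference dose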
Details: 6 h, at 7.5 µM, active compounds read high

Structure (SMILES) | inhibition
CN(CC(=O)Nc1c(Cl)cccc1Cl)C(=O)CNC(=O)C1CCCCC1 | -1.53% (inactive)
O=C(N/N=C/c1cccc([N+](=O)[O-])c1)c1ccncc1 | 1.34% (inactive)
Cc1cc(C)cc(C(=O)NC2C(=O)N3C(C(=O)O)=C(CSc4nnc(C)s4)CSC23)c1 (centres undefined) | 96.4% (active)
Cn1c(-c2ccc(C(=O)c3ccccc3)s2)nc2ccccc21 | -1.65% (inactive)
N#Cc1ccc(OCc2nnc(-c3ccc([N+](=O)[O-])cc3)o2)cc1 | 4.26% (inactive)
O=C(NCCN1CCOCC1)c1cc(-c2cccs2)nc2ccccc12 | -10.4% (inactive)
Brc1ccccc1C1Nc2cccc3cccc(c23)N1 | 56.8% (active)
CC(C)Oc1ccc(/C=N/NC(=O)c2nnn(-c3nonc3N)c2CN(C)C2CCCCC2)cc1 | 18.9% (inactive)
CC(Oc1ccc2ccccc2c1)C(=O)NNC(=S)NC(=O)c1ccco1 (centres undefined) | 128% (active)
COc1cc(NS(=O)(=O)c2ccc(N=Cc3c(C)[nH]n(-c4ccccc4)c3=O)cc2)nc(OC)n1 | 7.41% (inactive)
CC1CCN(C(NC(=O)c2ccco2)C(=O)c2ccccc2)CC1 (centres undefined) | -2.13% (inactive)
CC(C)COC(=O)n1c(=O)oc2ccc(S(=O)(=O)N3CCCCC3)cc21 | -4.31% (inactive)
Cn1ccc(NC(=O)Nc2ccc(Cl)cc2)n1 | -3.73% (inactive)
CN1C(=O)/C(=C\c2ccc(-c3ccccc3)o2)SC1=S | 7.05% (inactive)
CCc1nc2ccc(C(=O)N3CCN(c4cccc(Cl)c4)CC3)cc2nc1CC | 7.12% (inactive)
COC(=O)c1ccc(NC(=O)C23CC4CC(C2)CC(n2cnc(Cl)n2)(C4)C3)cc1 | -3.03% (inactive)
O=C(COC(=O)c1cccc(Br)c1)Nc1cccc2c1C(=O)c1ccccc1C2=O | -1.24% (inactive)
COC(=O)C1=C(C)NC2=C(C(=O)c3ccccc32)C1c1ccc(-c2ccc(C(=O)O)cc2)o1 (centres undefined) | 60.6% (active)
O=C(CCc1ccccc1)NNC(=O)COc1ccc(Cl)cc1 | 5.54% (inactive)
CC(C)c1ccccc1OCC(O)CN(CC(O)COc1cccc2ccccc12)C(C)C (centres undefined) | 97.9% (active)

Structure (SMILES) | inhibition
Cc1ccc(S(=O)(=O)Nc2nc(C)cc(N/N=C/c3ccc(O)cc3)n2)cc1 | -2.8% (inactive)
O=C1c2ccccc2-c2ncnc3c(N4CCOCC4)cc(N4CCOCC4)c1c23 | 13.7% (inactive)
O=C(O)/C=C/c1cn(Cc2ccccc2)nc1-c1cccs1 | 8.13% (inactive)
O=C(Nc1cc(C(F)(F)F)ccc1Cl)C(=O)N1CCCCC1 | -4.87% (inactive)
CC(C)S(=O)(=O)c1csc(NC(=O)Nc2ccc(Cl)cc2)c1Cl | 60% (active)
O=C1CC2(CCCC2)Oc2ccc(Cl)cc21 | 9.19% (inactive)
Cc1ccc(-c2csc(N3CCN(c4cc5c(cc4Cl)nc(-c4ccncc4)n5CCOCCO)CC3)n2)cc1 | 47.5% (inactive)
Oc1ccc2ccccc2c1N=Nc1nccs1 | 106% (active)
COc1ccc(Cc2nc(-c3ccccn3)no2)cc1OC | 29.5% (inactive)
COc1cc(/C=C(\C#N)c2nc3c(s2)CC(C)CC3)ccc1O (centres undefined) | 10.1% (inactive)
NC(=O)Cn1cc(/C=N\NS(=O)(=O)c2ccccc2)c2ccccc21 | -0.681% (inactive)
CC(C)(C)NC(=O)C(=O)NN=C1CCCCCCC1 | -3.09% (inactive)
CC1(C)S[C@@H]2[C@H](NC(=O)COc3ccccc3)C(=O)N2C1C(=O)OCc1ccccc1 (some centres undefined) | 97% (active)
CCOc1ccc2nc(Nc3nc4ccc(NC(C)=O)cc4s3)sc2c1 | 62.6% (active)
CC(=O)NC(Cc1c[nH]c2ccccc12)C(=O)O (centres undefined) | 4.27% (inactive)
O=c1c([N+](=O)[O-])cccn1Cc1ccc(F)cc1Cl | 55.4% (active)
CCOC(=O)c1cnc(-n2nc(C)cc2C)nc1NNc1cc(C)nc(-c2ccccc2)n1 | 101% (active)
O=S(=O)(c1cc(Cl)ccc1Cl)N1CCN(Cc2ccco2)CC1 | 2.62% (inactive)
COc1ccc(-c2n[nH]c(C)c2-c2ccccc2OC)c(O)c1 | 1.39% (inactive)
Cc1ccc2c(C)c(C(=O)N3CCN(c4ccncc4)CC3)oc2c1C | 4.31% (inactive)

Structure (SMILES) | inhibition
Cc1cccc(NC(=S)Nc2ccc(Br)cc2)c1 | 5.45% (inactive)
CCOc1ccc(C(=O)Nc2c3c(nn2-c2ccccc2)CS(=O)(=O)C3)cc1 | 1.84% (inactive)
CCCc1ccc(OCCNC(=O)c2ccco2)cc1 | -5.79% (inactive)
O=C(O)c1ccccc1CSc1nc2ccccc2s1 | 38.1% (inactive)
COC(=O)c1cc(OC)ccc1-c1ccc(OC)cc1 | 11% (inactive)
CSc1ccc(CN(C)CC(=O)NCc2ccc(F)cc2)cc1 | -18.5% (inactive)
c1ccc(NCc2cccc3ccccc23)nc1 | 22.8% (inactive)
O=c1[nH]c(CCl)nc2cc(-c3ccc(Cl)cc3)sc12 | 29.5% (inactive)
COC(=O)Cn1cc(/C=C/[N+](=O)[O-])c2ccccc21 | 0.686% (inactive)
Cc1cc(N=Nc2ccc3ccccc3c2)ccc1O | 81.9% (active)
O=C(OCC(=O)c1c[nH]c2ccccc12)c1cccc(O)c1 | -11.7% (inactive)
Cc1ccc2nc(-c3ccncc3)cc(C(=O)Nc3ccncc3)c2c1 | 1.9% (inactive)
O=C(CC1SC(=Nc2ccccc2F)N(CCN2CCOCC2)C1=O)Nc1ccc(F)cc1F (centres undefined) | -5.01% (inactive)
CCN(CCn1cccn1)C(=O)CC1C(=O)NCCN1Cc1cccc(OC)c1OC (centres undefined) | -6.29% (inactive)
COc1ccc(C(=O)NCC(=O)N/N=C/c2ccc([N+](=O)[O-])s2)cc1OC | -2.08% (inactive)
COCc1cc(=O)n2[nH]c(C)c(-c3ccccc3)c2n1 | -14.5% (inactive)
COc1cc2nc(CN(C)Cc3ccc(F)cc3)[nH]c(=O)c2cc1OC | 16.4% (inactive)
COc1ccc(CCNC(=O)C(=O)Nc2ccc3nc4n(c(=O)c3c2)CCCCC4)cc1OC | 58.4% (active)
CCOc1ccccc1NC(=O)C12CC3CC(C1)CC(c1ccc(C)cc1)(C3)C2 | 20.1% (inactive)
